± gives the standard deviation of the averaged measurements. In all, about 4,100 sequences were measured (“relative kcat/Km (krel) vs genomic leader AAAGAU”: median about 1.7, highest 2% from about 6.5 on). The sample as a whole holds a higher share of the highest values than the screen did.
Target: T1, E. coli RNase P holoenzyme (M1 P RNA + rnpA protein) (UniProt P0A7Y8)
T1 sequence: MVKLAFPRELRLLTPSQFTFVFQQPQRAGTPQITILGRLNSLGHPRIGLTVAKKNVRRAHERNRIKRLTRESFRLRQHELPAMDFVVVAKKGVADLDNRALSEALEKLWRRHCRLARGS
Assay: relative kcat/Km (krel) vs genomic leader AAAGAU (relative (reference leader = 1)); higher = faster RNase P cleavage
Method in brief: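 A precursor tRNA-Met pool randomized at leader positions −6 to −1 was cleaved by E. coli RNase P holoenzyme (P RNA plus C5 protein) under multiple-turnover conditions at 37 °C in 50 mM Tris-HCl pH 8, 100 mM NaCl, 17.5 mM MgCl2. Unreacted precursor was gel-purified at ~5–30% conversion, converted to cDNA libraries and Illumina-sequenced. Relative kcat/Km (krel) was calculated by internal competition kinetics from read ratios, normalised to the genomic leader, averaging two technical replicates.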

[1] = fraction of substrate reacted: ~9-10% (9.79% repeat 1, 9.1% repeat 2)
[2] = fraction of substrate reacted: ~13-16% (15.68% repeat 1, 13.17% repeat 2)
[3] = fraction of substrate reacted: ~26-29% (28.66% repeat 1, 26.4% repeat 2)

Row | Sequence | relative kcat/Km [1] | relative kcat/Km [2] | relative kcat/Km [3]
1 | TGGAAA | 1.63 ± 1.1 | 0.838 ± 0.78 | 1.61 ± 0.29
2 | TCTGTT | 1.56 ± 0.75 | 1.38 ± 1.1 | 1.89 ± 1.2
3 | GTTTGC | 2.91 ± 0.62 | 3.18 ± 0.81 | 5.13 ± 1.9
4 | AGTCAC | 4.5 ± 2.3 | 4.987 ± 0.032 | 7.1 ± 2.9
5 | TACGAT | 2.93 ± 1.5 | 2.79 ± 0.68 | 3.63 ± 1.5
6 | CGTTAT | 4.04 ± 1 | 5.58 ± 1.3 | 8.08 ± 3.4
7 | CACGGA |  |  | 0.766 ± 0.63
8 | ATCACC | 3.18 ± 0.62 | 3.68 ± 1 | 5.67 ± 2
9 | TTTAGA | 2.52 ± 0.65 | 3.74 ± 0.44 | 5.73 ± 2.2
10 | ACCGCC | 2.87 ± 1.1 | 2.93 ± 0.072 | 4.69 ± 1
11 | GACCAA | 1.8 ± 0.3 | 3.47 ± 1.1 | 4.86 ± 1.5
12 | GAATTA | 1.25 ± 0.15 | 1.82 ± 0.37 | 2.25 ± 0.75
13 | CCCATA | 2.83 ± 1.3 | 3.03 ± 0.6 | 4.43 ± 1.7
14 | ACCGAA | 3.81 ± 1.6 | 4.31 ± 1 | 6.81 ± 3
15 | TTCACA | 4.51 ± 1.9 | 5.55 ± 0.86 | 7.72 ± 3.1
16 | ATCCCC | 2.42 ± 0.41 | 3.13 ± 0.35 | 4.59 ± 2.2
17 | GTGTCA | 1.15 ± 0.97 | 0.779 ± 0.57 | 1.49 ± 0.16
18 | TACTCT | 3.83 ± 0.27 | 4.7 ± 0.86 | 7.13 ± 3.3
19 | CCACCG |  |  | 1.08 ± 0.58

Row | Sequence | relative kcat/Km [1] | relative kcat/Km [2] | relative kcat/Km [3]
20 | GCACGT |  |  | 0.727 ± 0.1
21 | ACCTCC | 3.29 ± 2.2 | 3.3 ± 0.22 | 4.3 ± 0.6
22 | CACCAC | 3.5 ± 0.91 | 3.81 ± 1.5 | 5.55 ± 2.2
23 | TGACAC | 3.63 ± 1.5 | 4.21 ± 0.43 | 5.94 ± 2.2
24 | CTTCAG |  | 1.26 ± 0.073 | 2.21 ± 0.1
25 | GTATAG |  | 1.79 ± 0.37 | 3.69 ± 0.99
26 | TGCGCA | 2 ± 0.91 | 1.69 ± 0.53 | 2.46 ± 0.77
27 | ACCATT | 2.5 ± 1.4 | 2.84 ± 0.28 | 4.27 ± 1.3
28 | CCCTGT |  |  | 1.59 ± 0.87
29 | CTCTGA | 4.13 ± 2 | 4.61 ± 0.58 | 6.63 ± 1.7
30 | TAGTAT | 3.26 ± 0.97 | 4.14 ± 0.84 | 6.5 ± 3.2
31 | CTCGCC | 4.36 ± 1.6 | 5.23 ± 1.7 | 7.26 ± 2.8
32 | TGGTCT |  |  | 0.817 ± 0.39
33 | GTCTGG |  | 0.567 ± 0.54 | 0.916 ± 0.067
34 | TGGTAG |  |  | 0.538 ± 0.38
35 | TCCCGA | 3.95 ± 1.4 | 4.81 ± 0.41 | 7.64 ± 2.3
36 | TATCTA | 2.06 ± 0.75 | 2.24 ± 0.15 | 2.97 ± 1.5
37 | GAGGTG |  |  | 0.61 ± 0.57
38 | CCCCAA | 3.03 ± 1.2 | 3.57 ± 0.21 | 4.97 ± 1.6

Row | Sequence | relative kcat/Km [1] | relative kcat/Km [2] | relative kcat/Km [3]
39 | TACGAA | 2.87 ± 0.059 | 5.68 ± 1 | 8.44 ± 3.8
40 | TTCCGT |  | 2.19 ± 1.9 | 2.5 ± 1.8
41 | GGCTAC | 1.69 ± 1.4 | 1.98 ± 0.51 | 2.81 ± 1.3
42 | TGTATG |  |  | 1.93 ± 0.25
43 | ACCAAA | 2.83 ± 2.3 | 3.55 ± 0.63 | 4.37 ± 0.92
44 | TTCAGG | 1.31 ± 0.71 | 1.12 ± 0.87 | 2.76 ± 0.9
45 | TACCAG | 2.73 ± 1.4 | 2.64 ± 1.1 | 4.81 ± 1.2
46 | CACTTT | 3.33 ± 1.1 | 4.55 ± 0.76 | 6.22 ± 2.4
47 | CACGAG | 1.8 ± 0.22 | 2.47 ± 1.2 | 3.69 ± 1.2
48 | ACCTAT | 3.74 ± 1.7 | 4.66 ± 0.24 | 6.39 ± 2.5
49 | ATATAG | 2.16 ± 1.9 | 1.77 ± 0.48 | 3.88 ± 1.4
50 | CAGTGA | 1.48 ± 0.7 | 2.14 ± 0.58 | 3.05 ± 0.86
51 | ATCAGC | 2.87 ± 0.62 | 3.75 ± 1 | 5.41 ± 1.6
52 | GGCGCG |  | 0.4496 ± 0.0012 | 1.37 ± 0.14
53 | TACCTT | 2.52 ± 0.33 | 3.78 ± 0.62 | 5.64 ± 2.6
54 | TTGCCG |  |  | 0.519 ± 0.071
55 | CACGAA | 4.26 ± 1.8 | 6 ± 1.6 | 7.87 ± 2.6
56 | AAGAAT | 2.06 ± 0.33 | 1.89 ± 0.36 | 3.17 ± 1.4
57 | TATGGT |  |  | 1.77 ± 1.3

Source: the supplement of paper PMC9433436
